Source: PubChem BioAssay AID1347418 (Sanford-Burnham Center for Chemical Genomics, 2020)
Hit rate of the full screen: of about 1,300 compounds, about 750 (58%) were called active. The list shows a part of the results. Unmarked numbers belong to inactive results.

Target: Sulfhydryl oxidase 1 (Homo sapiens) (UniProt O00391)
Assay: inhibition of human sulfhydryl oxidase QSOX1 – biochemical, ROS-Glo H2O2 luminescence, HTS, primary screen (AID 1347418)
Details: recombinant QSOX1, ROS-Glo H2O2 luminescence; at 12.5 µM; stronger effect = higher value; active = any value above zero

Sulfhydryl oxidase 1 (Homo sapiens), sequence (O00391 whole entry, looked up): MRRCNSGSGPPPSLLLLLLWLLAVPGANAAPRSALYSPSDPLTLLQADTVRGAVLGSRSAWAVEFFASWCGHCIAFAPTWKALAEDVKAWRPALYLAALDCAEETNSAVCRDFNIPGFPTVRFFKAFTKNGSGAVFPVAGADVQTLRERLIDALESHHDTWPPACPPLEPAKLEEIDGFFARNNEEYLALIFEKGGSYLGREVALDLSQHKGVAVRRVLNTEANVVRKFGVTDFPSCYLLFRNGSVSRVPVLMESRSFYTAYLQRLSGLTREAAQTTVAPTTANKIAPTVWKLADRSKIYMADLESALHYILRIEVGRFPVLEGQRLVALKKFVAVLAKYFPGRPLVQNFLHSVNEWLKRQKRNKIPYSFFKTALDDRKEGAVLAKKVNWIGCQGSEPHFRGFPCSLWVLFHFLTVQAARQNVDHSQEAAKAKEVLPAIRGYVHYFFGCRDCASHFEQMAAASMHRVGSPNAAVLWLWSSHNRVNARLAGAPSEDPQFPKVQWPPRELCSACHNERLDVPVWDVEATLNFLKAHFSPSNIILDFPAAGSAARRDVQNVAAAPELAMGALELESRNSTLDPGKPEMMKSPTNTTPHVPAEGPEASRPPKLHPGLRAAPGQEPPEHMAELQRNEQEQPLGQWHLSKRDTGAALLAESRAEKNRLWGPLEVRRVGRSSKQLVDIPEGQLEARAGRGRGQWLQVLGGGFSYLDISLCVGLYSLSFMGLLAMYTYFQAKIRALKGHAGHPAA

| Compound | inhibition |
| --- | --- |
| COc1ccc(NC=O)c(C(=O)CCNC(C)=O)c1 | -0.8% |
| N#C/C(=C\c1ccc(O)c(O)c1)C(=O)Nc1ccccc1 | 26.5% (active) |
| NS(=O)(=O)c1cc2c(cc1Cl)NC=NS2(=O)=O | 2.5% (active) |
| S=C([S-])OC1CC2C[C+]1C1CCCC21 (stereo unspecified) | -1.8% |
| O=c1ccn([C@@H]2O[C@H](COP(=O)(O)OP(=O)(O)O)[C@@H](O)[C@H]2O)c(=O)[nH]1 | -4.1% |
| O=C1N=C([O-])CN1/N=C/C1=C[C+]=C(c2ccc([N+](=O)[O-])cc2)O1 | 3.6% (active) |
| O=C1c2c(O)ccc(O)c2C(=O)c2c(NCCNCCO)ccc(NCCNCCO)c21 | 42% (active) |
| CCCCNc1ccc(C(=O)OCCN(C)C)cc1 | -1.8% |
| Nc1cc(Cl)c(NC2=NCCN2)c(Cl)c1 | -2.8% |
| CCCC[C@@]1(C2CCCC2)Cc2cc(OCC(=O)O)c(Cl)c(Cl)c2C1=O | 4.2% (active) |
| Nc1nc(Cl)nc2c1ncn2[C@@H]1O[C@H](CO)[C@H](O)C1O (stereo partly specified) | -0.3% |
| O=C1NC(=O)/C(=C/c2ccc3c(c2)OC(F)(F)O3)S1 | -1.5% |
| COC(=O)C1=C(C)NC(C)=C(C(=O)OC)C1c1ccccc1[N+](=O)[O-] | -1.1% |
| CC(C)(C)c1onc(OCP(=O)(O)O)c1CC(N)C(=O)O (stereo unspecified) | 4.7% (active) |
| O=c1n(CCCN2CCN(c3cccc(Cl)c3)CC2)nc2ccccn12 | 8.6% (active) |
| CC(C)(C(=O)O)c1ccc(C(O)CCCN2CCC(C(O)(c3ccccc3)c3ccccc3)CC2)cc1 (stereo unspecified) | -1.3% |
| CCCN1C[C@H](CSC)C[C@@H]2c3cccc4[nH]cc(c34)C[C@H]21 | 7.8% (active) |
| CCN(CC)CCNC(=O)c1ccc(NC(C)=O)cc1 | 0.3% (active) |
| Cc1scc2c1N(C(=O)CN1CCN(C)CC1)c1ccccc1NC2=O | 1.4% (active) |
| COC(=O)[C@H]1[C@H]2C[C@H]3c4[nH]c5ccccc5c4CCN3C[C@H]2CC[C@@H]1O | 6.1% (active) |
| CC(=O)/C=C1\C(=O)N(C)c2ccccc21 | 7.8% (active) |
| O=c1onc2n1-c1cc(Br)ccc1OC2 | -0.8% |

| Compound | inhibition |
| --- | --- |
| CCCCC#Cc1nc(NC)c2ncn([C@@H]3O[C@H](CO)C(O)[C@@H]3O)c2n1 (stereo partly specified) | -4.5% |
| CCCCCCCC/C=C\CCCCCCCC(=O)NCCc1ccc(O)c(O)c1 | -7.8% |
| CN(C)C(=O)n1nnnc1Cc1ccc(-c2ccccc2)cc1 | 5.2% (active) |
| O=C(O)[C@H]1NCCC[C@H]1C(=O)O | -0.4% |
| COc1ccc(CCn2nnnc2C2(c3ccc(C)cc3)CC2)cc1 | 0.5% (active) |
| CC(=O)O[C@H]1CC2(C)[C@@H](C[C@@H](O)[C@H]3[C@@]4(C)CC[C@@H](O)[C@@H](C)[C@@H]4CC[C@@]32C)/C1=C(/CCC=C(C)C)C(=O)O (stereo partly specified) | 2.7% (active) |
| O=c1cc(-c2ccccc2)[nH]c2nc(Cl)ccc12 | -0.2% |
| O=C(O)CNC(=O)C(CS)Cc1ccccc1 (stereo unspecified) | -1.4% |
| C[C@H](NC(CCc1ccccc1)C(=O)O)C(=O)N1CCC[C@H]1C(=O)O (stereo partly specified) | -2.6% |
| NC(=O)c1cn(Cc2c(F)cccc2F)nn1 | 1.3% (active) |
| OCCN1CCN(CC/C=C2/c3ccccc3Sc3ccc(C(F)(F)F)cc32)CC1 | 0.6% (active) |
| NC(N)=NC(N)=Nc1ccccc1 | -4.7% |
| Nc1nc(SCc2ccc([N+](=O)[O-])cc2)c2ncn([C@@H]3O[C@H](CO)[C@H](O)C3O)c2n1 (stereo partly specified) | 4.9% (active) |
| CCN(CC)CCOC(=O)C1(C2CCCCC2)CCCCC1 | -1.9% |
| CCCCCC[C@@H]([C@@H](C)O)n1cnc2c(N)ncnc21 | -0.9% |
| CC(C)C[C@H](NC(=O)[C@@H](O)[C@H](N)Cc1ccccc1)C(=O)O | 0.1% (active) |
| CCCCCCN(CCCCCC)C(=O)Cc1c(-c2ccc(F)cc2)[nH]c2ccccc12 | -2.9% |
| NC(Cc1ccc(Cl)cc1)C(=O)O (stereo unspecified) | -3.4% |
| CN1CCc2ccccc2Cc2[nH]c3ccccc3c2CC1 | 6.3% (active) |
| COc1cc2nc(N3CCN(C(=O)C4COc5ccccc5O4)CC3)nc(N)c2cc1OC (stereo unspecified) | 4.9% (active) |
| NC(CCCP(=O)(O)O)C(=O)O (stereo unspecified) | 0% |
| Brc1c(Br)c(Br)c2[nH]cnc2c1Br | 3.9% (active) |

| Compound | inhibition |
| --- | --- |
| COc1cc2c(CCNC(C)=O)c[nH]c2cc1Cl | -1.4% |
| CC(C(=O)O)c1cccc(C(=O)c2ccccc2)c1 (stereo unspecified) | -2.4% |
| NO | -19.9% |
| Nc1ccc2c3c(cccc13)C(=O)NC2=O | 7.4% (active) |
| O=[N+]([O-])c1ccc(-c2nc(-c3ccc(F)cc3)c(-c3ccncc3)[nH]2)cc1 | 6.9% (active) |
| COc1ccccc1N1CCN(CCCNc2cc(=O)n(C)c(=O)n2C)CC1 | 10.9% (active) |
| CCOC(=O)C12CC1/C(=N/O)c1ccccc1O2 (stereo unspecified) | 0.7% (active) |
| COC(=O)[C@@H](N)Cc1ccc(O)c(O)c1 | 1.3% (active) |
| CC12C(=O)OC(=O)C1(C)C1CCC2O1 (stereo unspecified) | -4% |
| CC(CCc1ccccc1)NCC(O)c1ccc(O)c(C(N)=O)c1 (stereo unspecified) | 2.1% (active) |
| CN(C)CCCC1(c2ccc(F)cc2)OCc2cc(C#N)ccc21 (stereo unspecified) | -4.9% |
| N=C(N)SCCN | 6.4% (active) |
| Oc1ccc(O)cc1 | 11.1% (active) |
| CCCCC1C(=O)N(c2ccccc2)N(c2ccccc2)C1=O | -5.9% |
| CC1(C)CCC(NC(=O)[C@@H](N)CCC(=O)O)CC1 | -1.9% |
| CNc1ncnc2c1ncn2[C@H]1C[C@H](OP(=O)(O)O)[C@@H](COP(=O)(O)O)O1 | -3.3% |
| CC(C)ON([C@@H](C(=O)NO)C(C)C)S(=O)(=O)c1ccc(-c2ccccc2)cc1 | 8.9% (active) |
| CCC(C)N(C)C(=O)c1cc2ccccc2c(-c2ccccc2Cl)n1 (stereo unspecified) | -1.2% |
| CO[C@@]1(NC(=O)CSCC#N)C(=O)N2C(C(=O)O)=C(CSc3nnnn3C)CS[C@@H]21 | 0.7% (active) |
| CC(=O)O[C@]1(C(C)=O)CC[C@H]2[C@@H]3C=C(Cl)C4=CC(=O)[C@@H]5C[C@@H]5[C@]4(C)[C@H]3CC[C@@]21C | 6.1% (active) |
| O=c1oc(Cl)c(Cl)c2ccccc12 | -1.8% |
| CN1CCC(=C2c3ccccc3CC(=O)c3sccc32)CC1 | 0.8% (active) |

| Compound | inhibition |
| --- | --- |
| Brc1c(Br)c(Br)c2n[nH]nc2c1Br | 1% (active) |
| CCCCNC(=O)NS(=O)(=O)c1ccc(C)cc1 | -6.3% |
| O=C(O)CN(CCOCCOCCN(CC(=O)O)CC(=O)O)CC(=O)O | -5.4% |
| OCC1NCC(O)C(O)C1O (stereo unspecified) | 0.3% (active) |
| O=C1c2c(O)cc(O)cc2OC(c2ccc(O)c(O)c2)C1O (stereo unspecified) | 9.8% (active) |
| Nc1nc(N)c(N=O)c(OCC2CCCCC2)n1 | 20.8% (active) |
| N[C@H]1CONC1=O | -12.9% |
| N#C/C(=C\c1ccc(O)c(O)c1)C(=O)NCCCNC(=O)/C(C#N)=C/c1ccc(O)c(O)c1 | 25% (active) |
| COc1ccc(NC(=O)c2ccc(-c3ccc(-c4noc(C)n4)cc3C)cc2)cc1N1CCN(C)CC1 | -1.1% |
| CC(C)(C)NCC(O)c1cc(O)cc(O)c1 (stereo unspecified) | -2% |
| CC(C)NC[C@H](O)COc1ccc(CC(N)=O)cc1 | 5.2% (active) |
| CCN(c1nc(N)c(C(=O)N=C(N)N)nc1Cl)C(C)C | -3.8% |
| Cc1nn(-c2ccccc2)c(C)c1C=NN1CCN(Cc2ccccc2)CC1 | 5.8% (active) |
| COc1ccc(CCN(C)CCCC(C#N)(c2ccc(OC)c(OC)c2)C(C)C)cc1OC (stereo unspecified) | -2.4% |
| N#CC(C#N)=C(N)/C(C#N)=C/c1ccc(O)cc1 | 11.6% (active) |
| CCCn1c(=O)[nH]c(=O)c2[nH]cnc21 | -1.8% |
| COc1ccc(/C=C2\COc3ccc(C)cc3C2=O)cc1O | -1.7% |
| CN(C)CCCc1cc(C(=O)Nc2ccc(-c3ccncc3)cc2)ccc1O | 2.5% (active) |
| CCCn1c(=O)c2[nH]c(-c3ccc(OCC(=O)NCCN)cc3)nc2n(CCC)c1=O | 0.5% (active) |
| CC[N+](CC)(CC)CC | 0.9% (active) |
| COc1cc(CNC(=O)CCCCCCC(C)C)ccc1O | 7.6% (active) |
| CN(C)C(=O)C(CCN1CCC(O)(c2ccc(Cl)cc2)CC1)(c1ccccc1)c1ccccc1 | -0.9% |

| Compound | inhibition |
| --- | --- |
| CN1C(=O)CC[C@H]1c1cccnc1 | -4% |
| Cc1cn([C@H]2C[C@@H](N=[N+]=[N-])[C@@H](CO)O2)c(=O)[nH]c1=O | 1.9% (active) |
| CC(C(O)c1ccc(O)cc1)N1CCC(Cc2ccccc2)CC1 (stereo unspecified) | 7.3% (active) |
| NC(=O)C1=C[N+](=C2OC(COP(=O)(O)OP(=O)([O-])OC[C@H]3O[C@@H](n4cnc5c(N)ncnc54)C(OP(=O)(O)O)[C@H]3O)C(O)C2O)C=CC1 (stereo partly specified) | -0.9% |
| CCNc1nc2c(ncn2[C@H]2C[C@H](O)[C@@H](CO)O2)c(=O)[nH]1 | -0.7% |
| CCCCCCCCCCCCCCSCC(=O)O | -7.6% |
| CC(C)Cc1ccc([C@H](C)C(=O)O)cc1 | -0.6% |
| O=c1c2ccccc2nc2n1CCc1c-2[nH]c2ccccc12 | 5% (active) |
| CCOC(=O)C1=C(C)NC(C)=C(C(=O)OC)C1c1cccc(Cl)c1Cl (stereo unspecified) | 3% (active) |
| COc1ccc2cc([C@H](C)C(=O)O)ccc2c1 | -0.6% |
| CNCCC(Oc1ccc(C(F)(F)F)cc1)c1ccccc1 (stereo unspecified) | 2.1% (active) |
| CC[C@@H](C)[C@H]1O[C@]2(CC[C@@H]1C)C[C@@H]1C[C@@H](C/C=C(\C)[C@@H](O[C@H]3C[C@H](OC)[C@@H](O[C@H]4C[C@H](OC)[C@@H](O)[C@H](C)O4)[C@H](C)O3)[C@@H](C)/C=C/C=C3\CO[C@@H]4[C@H](O)C(C)=C[C@@H](C(=O)O1)[C@]34O)O2 | 1.1% (active) |
| COc1ccc2c(c1)c(CC(=O)O)c(C)n2C(=O)c1ccc(Cl)cc1 | 4.9% (active) |
| CC(CCc1ccc(O)cc1)NCCc1ccc(O)c(O)c1 (stereo unspecified) | 17.1% (active) |
| NC[C@H](O)c1ccc(O)c(O)c1 | 9.5% (active) |
| COc1cc([C@@H]2c3cc4c(cc3[C@H](O)C3COC(=O)[C@@H]32)OCO4)cc(OC)c1OC (stereo partly specified) | 1.1% (active) |
| CN1CCN(C2=Nc3ccccc3Oc3ccc(Cl)cc32)CC1 | 1.9% (active) |
| O=C(CCCN1CCC(O)(c2ccc(Cl)cc2)CC1)c1ccc(F)cc1 | -4% |
